Assay results taken from PMC7819943, “Rice protein-binding microarrays: a tool to detect cis-acting elements near promoter regions in rice”.
In all, about 39,000 sequences were measured (“fluorescence intensity (a.u.)”: median about 4,300, highest 2% from about 39,000 on). The full list was thinned out, with the highest values kept by preference.

What follows are sequences tested against T1, OsSMF1 (Oryza sativa, UniProt Q6ZLB0 1-436) (assay: protein-binding microarray (RPBM); PBS, 2% BSA, 51.3 ng/ul salmon testes DNA, 50 uM zinc acetate, 200 nM TF, 25 C, 1 h; high values mean tight binding). Settings: protein: recombinant; tags: N-terminal polyhistidine and DsRed monomer fusion (pET32a); chain copies: 2; label: CyDye5-dUTP incorporated in the synthesized complementary strand; 3' TTTTT single-stranded linker to array surface; dsDNA, one strand shown.
T1 sequence: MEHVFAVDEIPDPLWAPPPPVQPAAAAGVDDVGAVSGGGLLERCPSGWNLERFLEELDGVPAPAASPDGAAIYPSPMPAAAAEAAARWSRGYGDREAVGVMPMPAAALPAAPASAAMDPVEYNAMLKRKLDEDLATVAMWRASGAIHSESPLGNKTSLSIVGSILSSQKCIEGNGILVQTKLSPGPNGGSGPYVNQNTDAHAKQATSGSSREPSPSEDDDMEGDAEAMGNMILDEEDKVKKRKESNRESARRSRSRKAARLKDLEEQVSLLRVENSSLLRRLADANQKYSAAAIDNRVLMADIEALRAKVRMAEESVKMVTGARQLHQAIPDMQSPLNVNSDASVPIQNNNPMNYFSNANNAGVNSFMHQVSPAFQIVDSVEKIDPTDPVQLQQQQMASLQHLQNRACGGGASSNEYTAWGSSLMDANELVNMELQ
Procedure, shortened: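 In PBS with 2% BSA, salmon testes DNA and 50 µM zinc acetate, 200 nM protein was incubated on a custom Agilent array at 25 °C for 1 h and then washed off. The array had been made double-stranded by primer extension with Cy5-dUTP and blocked with 2% BSA. The proteins were transcription factors fused N-terminally to polyhistidine and DsRed, expressed in E. coli BL21-CodonPlus and purified on Ni–NTA. The binding signal is per-feature fluorescence intensity (arbitrary units) from an Axon 4000B scanner.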

Going from “CATGTCAGACAGTCCACGTCATCACCTTTCTCTCCCCTCTCGGAGTCACCTAGTGCAG” to “TTAACTCGGTCTTCATCCTGTGTGACGCCTACGATACAACCGGAGTCACCTAGTGCAG”, the binding signal falls from 38200 fluorescence intensity (a.u.) to 4380 fluorescence intensity (a.u.).

Compared with “GGCTTCGGCCAGCTAGCCGCCACGTCTCCGCCGGTTTTAACGGAGTCACCTAGTGCAG”, “ATTTCTACCTGACGAAGTGACGATGCACTAGCCAGCTACTCGGAGTCACCTAGTGCAG” is lower in binding signal: 8270 fluorescence intensity (a.u.) for the first, 3900 fluorescence intensity (a.u.) for the second.

Going from “AGACAAATAATTCCCTTTGCCATGCCTGTCAGTTAGGGAACGGAGTCACCTAGTGCAG” to “TATAAAATTTCGCAATAACGACGAAAGTATTAAACGGACACGGAGTCACCTAGTGCAG”, the binding signal rises from 3500 fluorescence intensity (a.u.) to 56200 fluorescence intensity (a.u.).

First: AAACTTTATGTATAGAAATAATATATATATATATATATATCGGAGTCACCTAGTGCAG
Second: CGACATTAAAGATTATGAATATTATGGGCAAATATAGGTCCGGAGTCACCTAGTGCAG
The binding signal of the first is lower: 29000 fluorescence intensity (a.u.) for the first, 57600 fluorescence intensity (a.u.) for the second.

Going from “CTTATTATGGTTATATGTGCAGGTATGGAGTAATAACTGACGGAGTCACCTAGTGCAG” to “TGAGATATATATTTCGTATGTATATAGAGAAATAAAGAAACGGAGTCACCTAGTGCAG”, the binding signal rises from 46400 fluorescence intensity (a.u.) to 57100 fluorescence intensity (a.u.).

Compared with “GAATAATTTATTAAATAATTTATAAATCCTGAAACGAAAACGGAGTCACCTAGTGCAG”, “TTGTATAACTATGTGTATATGTGTATGGTTATTAAGCAAACGGAGTCACCTAGTGCAG” is higher in binding signal: 3520 fluorescence intensity (a.u.) for the first, 10500 fluorescence intensity (a.u.) for the second.

Compared with “TCATAATATTATAAATTTGGACAAAGATATATCATATCACCGGAGTCACCTAGTGCAG”, “ACTTATGATATGAAACGGAGAGAGTAGTAGATAAGATTTTCGGAGTCACCTAGTGCAG” is higher in binding signal: 3150 fluorescence intensity (a.u.) for the first, 28400 fluorescence intensity (a.u.) for the second.

Compared with “AAACATTATTAAATAGGTGTATGAATGACAGTCATACTTGCGGAGTCACCTAGTGCAG”, “GTAAACGCATGCCTTTTCGCAAATTTGTAAAACGAAACGACGGAGTCACCTAGTGCAG” is higher in binding signal: 3490 fluorescence intensity (a.u.) for the first, 31500 fluorescence intensity (a.u.) for the second.

Going from “TCCATGTATATTACATCATGGGGTTATGTAACATCACTGACGGAGTCACCTAGTGCAG” to “TAGGATTCAGCTCCTTCCTATTAGGGGTTCACCCGCGAGTCGGAGTCACCTAGTGCAG”, the binding signal rises from 8280 fluorescence intensity (a.u.) to 13800 fluorescence intensity (a.u.).

Compared with “CTATAAACTTAGTTAAACTAAAGCTGCTATTTAACTTTGACGGAGTCACCTAGTGCAG”, “CGAGGTTGCCCCTCCCCTCTCCTACGTGGTCGTGCCCCAACGGAGTCACCTAGTGCAG” is higher in binding signal: 3280 fluorescence intensity (a.u.) for the first, 5410 fluorescence intensity (a.u.) for the second.

First: ATCGGCAAACGCGTTCCACCAAAACCCTCCACGTCAGCATCGGAGTCACCTAGTGCAG
Second: TTAATTAATTAACGTATGTACTCAGGAATTATATATAATACGGAGTCACCTAGTGCAG
The binding signal of the first is lower: 29800 fluorescence intensity (a.u.) for the first, 35600 fluorescence intensity (a.u.) for the second.

Compared with “AGCAAACATAATTAACATATATATAATAAAGCTCAAAGAGCGGAGTCACCTAGTGCAG”, “TTATAATATATATAATAAATAAATGTATGTTTACTTATAGCGGAGTCACCTAGTGCAG” is higher in binding signal: 3780 fluorescence intensity (a.u.) for the first, 19300 fluorescence intensity (a.u.) for the second.

First: CTCTCTCTCTCTCTCTCTCTCTCTCTTGCCATTTAAAAGACGGAGTCACCTAGTGCAG
Second: TAAAGAAAGAAAAGACATTAATAAAGCAGCAAAGAAAAGACGGAGTCACCTAGTGCAG
The binding signal of the first is lower: 4760 fluorescence intensity (a.u.) for the first, 46000 fluorescence intensity (a.u.) for the second.

Going from “ATAATAAACTGAGAGGAGGATAGTAATATGTACTTAGTAACGGAGTCACCTAGTGCAG” to “CCTTTTCCGCTTTAAAACACCACACAGTGACACACACACCCGGAGTCACCTAGTGCAG”, the binding signal falls from 48400 fluorescence intensity (a.u.) to 5500 fluorescence intensity (a.u.).

Compared with “AGAAGAGAATGGAGTGGAGCTGACATGTGGGCTCCACCATCGGAGTCACCTAGTGCAG”, “GGCTCCGTCTTATCCTAACAACGCCAAGGGGCCACGTATGCGGAGTCACCTAGTGCAG” is higher in binding signal: 3950 fluorescence intensity (a.u.) for the first, 7210 fluorescence intensity (a.u.) for the second.

Going from “CAGTTGACCGCCACGTAGAACCTGTTCCTCCAGCTCACCACGGAGTCACCTAGTGCAG” to “TTCCTCGCGCTCCCACGCCACGCAGCAGCCGCAGATCTCCCGGAGTCACCTAGTGCAG”, the binding signal falls from 9340 fluorescence intensity (a.u.) to 3630 fluorescence intensity (a.u.).

Going from “CACACATTCGCACCGCCGACGCCGAACAGAACAACAACAACGGAGTCACCTAGTGCAG” to “CAGAAACCAACCAACACAAGACACCGACCGACGCCGACCACGGAGTCACCTAGTGCAG”, the binding signal falls from 64700 fluorescence intensity (a.u.) to 8450 fluorescence intensity (a.u.).

Compared with “GGAAGAAGGCCGCCGACGCACAACAGAGGCGGCGGCGGGGCGGAGTCACCTAGTGCAG”, “GCTTTCAAAGCACTCAATTTTCCAGGTCATAACTGTTTTCCGGAGTCACCTAGTGCAG” is higher in binding signal: 3510 fluorescence intensity (a.u.) for the first, 5050 fluorescence intensity (a.u.) for the second.

Going from “ATGTATTTTATGACAACAGAGTAAACAATGTGATATACATCGGAGTCACCTAGTGCAG” to “TTGACAATGTGGTGCTACAGTAAATATTTGATAATGATGGCGGAGTCACCTAGTGCAG”, the binding signal rises from 3220 fluorescence intensity (a.u.) to 3330 fluorescence intensity (a.u.).

First: ACAGATACAATGAGCGAGCGTTTGGTGTAATATGTGACAGCGGAGTCACCTAGTGCAG
Second: ATCTTAAGCTCCTCATTTCATCTATGATTGGCTTGCTTTACGGAGTCACCTAGTGCAG
The binding signal of the first is higher: 43600 fluorescence intensity (a.u.) for the first, 3180 fluorescence intensity (a.u.) for the second.

First: AATAAACCATGGTGTTTGTATTGGTGTGTTGGTGACTACGCGGAGTCACCTAGTGCAG
Second: CCATCGAATCCGGTTCGCGCGCAAGCAAAATCAGCAGCGTCGGAGTCACCTAGTGCAG
The binding signal of the first is higher: 3880 fluorescence intensity (a.u.) for the first, 3830 fluorescence intensity (a.u.) for the second.
